Experimental findings from the OligoGym collection are described below.

Assay in all cases: pooled miR-30 sensor sort-seq; sequence = guide strand
Conditions in all cases: shRNA

The target of test [1] is CCDC136.
The target of test [2] is CCDC47.
The target of test [3] is CD180.
Test [4] concerns the target CD320.
Test [5] deals with CDC23.
The target of test [6] is CDH24.
Test [7] deals with CDH20.
Test [8] concerns the target CDH2.
Test [9] addresses CDH19.
Test [10] has as its target CHCHD8.
For test [11], the target named is CHID1.
The target in test [12] is CHRM2.
For test [13], the target named is CHMP2A.
Further: reference of the scale not given here.

With TTCCTGACACTTGTTCTTCATG, the sensor-assay potency score (higher = more potent) in test [1] is -1.21.

Turning to TAAGTCTTGTCTCTTGAGGAAC, in test [2], the sensor-assay potency score (higher = more potent) is -1.49.

TAGAGATGTAGTGTATAGCATT returned a sensor-assay potency score (higher = more potent) in test [3] of -1.05.

Take AATGCAGTCATCGCTCAGCGTG: the sensor-assay potency score (higher = more potent) in [4] was -1.16.

TCGCTGCAGTCCAAGTCCCTGT returned a sensor-assay potency score (higher = more potent) in test [4] of -1.39.

In [5], TTTATTAAAACAGACCAGCTTG came in with a sensor-assay potency score (higher = more potent) of -0.155.

The sequence TTCCTCAATGACAAAGAACTGG showed a sensor-assay potency score (higher = more potent) in [6] of -0.774.

In turn, TAGTATTCTTTGGCTTCTCTGT returned a sensor-assay potency score (higher = more potent) in [7] of -0.859.

Take TGTAGTAGAAATGCTGACCATT: in test [7], the sensor-assay potency score (higher = more potent) is -0.339.

Sequence TTTTTATCTCTATCAGACCTGA registered a sensor-assay potency score (higher = more potent) in [8] of -0.29.

As to TGCAAGTCTGTGCTGATGCTGA, the sensor-assay potency score (higher = more potent) in test [6] is -0.691.

Sequence TGGATTGTCGTTGATGTCTTGC registered a sensor-assay potency score (higher = more potent) in test [6] of -0.503.

As to ATCAGTATTAGCTTCTTCGAGC, in test [9], the sensor-assay potency score (higher = more potent) is -1.26.

The sequence TAGTATATTTCATCTCTGCATT yielded a sensor-assay potency score (higher = more potent) in test [7] of -0.967.

In turn, TGATGATGAACTCTGACTCGGG displayed a sensor-assay potency score (higher = more potent) in test [7] of -0.216.

On to TATCTGAATGAAGCTTGCCGAC, for which the sensor-assay potency score (higher = more potent) in test [7] is -1.28.

In [8], TTGTACTTGTCCAAAAACCAAG showed a sensor-assay potency score (higher = more potent) of -1.35.

ATAACTGTAACAGACACGGTTG gave a sensor-assay potency score (higher = more potent) in test [8] of -0.196.

Regarding TTCTTTGGCTTCTCTGTCCATG, the sensor-assay potency score (higher = more potent) in test [7] is -0.339.

Turning to ATCCAGAACAGTGTACACCAGC, in test [6], the sensor-assay potency score (higher = more potent) is -0.986.

In test [7], TATCATTGACATCTGAGAGGGT showed a sensor-assay potency score (higher = more potent) of 0.944.

In test [8], TCACATTTGGTGATTCTCGGTC gave a sensor-assay potency score (higher = more potent) of 0.353.

TTCTATGGGAACCAAGTAGGGG gave a sensor-assay potency score (higher = more potent) in [6] of -0.879.

In test [8], TTTCTCTTAATAGTCACTGGAG came in with a sensor-assay potency score (higher = more potent) of -0.274.

Turning to TAAGCTGAGCAAAATCACCATT, the sensor-assay potency score (higher = more potent) in test [8] is -0.593.

TTGATTGTGACAGGAACACTTC returned a sensor-assay potency score (higher = more potent) in test [7] of -0.452.

In [8], TTAACGTATACTGTTGCACTTT gave a sensor-assay potency score (higher = more potent) of -0.309.

As to TTTCTCGATCAAGTCCAGCTGC, in test [8], the sensor-assay potency score (higher = more potent) is -0.018.

The sequence TTGAGTTGTTGGTCACATCTGG displayed a sensor-assay potency score (higher = more potent) in [7] of 0.759.

Take TTAATTAATACACTTGTTGTTC: the sensor-assay potency score (higher = more potent) in test [9] is -0.144.

As to TTGCTGCATATATCGATCTGGG, the sensor-assay potency score (higher = more potent) in test [8] is -0.846.

For TATCTCTTACATCATCTTCTGG, in [8], the sensor-assay potency score (higher = more potent) was -0.0628.

Take TAGAGAAGCAACGCTCCGGATC: the sensor-assay potency score (higher = more potent) in test [6] is -0.845.

Sequence TTCGAGTCCGCAGCAGAGCAGG yielded a sensor-assay potency score (higher = more potent) in test [6] of -1.36.

TTGATATTGAACACTTTGCTCC: the sensor-assay potency score (higher = more potent) in test [9] is -0.145.

In turn, TCGTTGACATCGCTGAGCGTGA yielded a sensor-assay potency score (higher = more potent) in test [6] of -0.691.

The sequence TTCATCTCTGCATTGATGCCTT displayed a sensor-assay potency score (higher = more potent) in test [7] of -0.00989.

TTTTGTCTTTTACTTATCGTTT: in test [8], the sensor-assay potency score (higher = more potent) is -0.959.

As to TTGGATAATCACTTCGTAGTAT, the sensor-assay potency score (higher = more potent) in [7] is 0.305.

For TTGTCCTGGACAGTAAAGTTGG, the sensor-assay potency score (higher = more potent) in test [6] is -0.744.

TTCATCTCTGTCCAGGGCCCGG yielded a sensor-assay potency score (higher = more potent) in test [6] of -1.68.

In the case of TTTGCTGCATATATCGATCTGG, the sensor-assay potency score (higher = more potent) in test [8] is 0.226.

Sequence TCATCAATCACAAATACGGTGC gave a sensor-assay potency score (higher = more potent) in test [6] of -0.0927.

As to TAGGCTGGGTCAATGAGCGTGT, the sensor-assay potency score (higher = more potent) in test [6] is -0.193.

TTTGTTTCAAAGTCGATTGGTT displayed a sensor-assay potency score (higher = more potent) in test [8] of 0.586.

For the sequence TTTCTTGCTTTCAAAACTCAGG, the sensor-assay potency score (higher = more potent) in test [7] is -0.799.

In [10], ATCGTCTTTCTTCACCCGTTGG showed a sensor-assay potency score (higher = more potent) of -0.879.

In the case of AAACTGACTCTTCTCCAGCAGC, the sensor-assay potency score (higher = more potent) in [11] was -0.926.

As for ATAAGGACTTGTAAGAGCCAGG, the sensor-assay potency score (higher = more potent) in test [12] was -0.765.

With TTTTGTGGTCCGCTTGACTGGG, the sensor-assay potency score (higher = more potent) in [12] came to 0.0688.

As to TTTGCCGAGCAGTAGCTGCGAT, the sensor-assay potency score (higher = more potent) in [11] was -0.629.

As for TTCTTGTCCTTCTTTATCCTGC, in [12], the sensor-assay potency score (higher = more potent) is -0.0112.

TACATGAGTCACTTTTTGGGGT displayed a sensor-assay potency score (higher = more potent) in test [12] of -0.152.

As for TAGTCGTAGGTCATGAGGCTGA, the sensor-assay potency score (higher = more potent) in test [11] is -0.661.

As to TGAAAACTGACTCTTCTCCAGC, in [11], the sensor-assay potency score (higher = more potent) was -0.645.

As to TTCATGGCTTGTGCCATCGAGT, the sensor-assay potency score (higher = more potent) in [13] was -1.33.

In turn, TTCAGCTGTCTGTTCATGGTGC returned a sensor-assay potency score (higher = more potent) in test [13] of 0.372.

With TTCAGTGTCTGGATGTACCTGG, the sensor-assay potency score (higher = more potent) in [11] is 0.597.

Sequence TCACTGTCTAAGACGTTCCGGA had a sensor-assay potency score (higher = more potent) in [11] of -0.147.

TGTAGAGTAGTCGTAGGTCATG showed a sensor-assay potency score (higher = more potent) in test [11] of -1.27.
